Test [1] addresses Glutathione peroxidase 1 (Homo sapiens) (UniProt P07203). The test can be described thus: Primary qHTS Assay for Inhibitors of Recombinant Selenoprotein Glutathione Peroxidase 1 (GPX1) (AID 1845191). For activity, negative = inhibition: % is set by controls: 0 for no effect and ±100 for the full control effect. Note: nearly all actives have a fitted effect of over 65% in size. In outline:
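10 nM GPX1 + cpd, 30 min RT; start w/ 1 mM GSH, 0.5 mM cumene hydroperoxide, 0.5 mM NADPH, 100 nM GR, 0.01% BSA; buffer 50 mM Tris-HCl pH 7.5, 2 mM EDTA, 150 mM NaCl; Fl 340/450, 0 & 15 min.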

Test [2] concerns the target Phospholipid hydroperoxide glutathione peroxidase GPX4 (Homo sapiens) (UniProt P36969). The test can be described thus: Primary qHTS Assay for Inhibitors of Recombinant Selenoprotein Glutathione Peroxidase 4 (GPX4) (AID 1845192). Note: nearly all actives have a fitted effect of over 65% in size. The method, boiled down:
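NADPH consumption, followed by fluorescence at 340/450 nm between 0 and 15 min, reports GPX4 activity via coupled glutathione reductase (100 nM). Enzyme 200 nM was pre-exposed to compound 30 min; 0.5 mM cumene hydroperoxide and 1 mM GSH served as substrates.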

The nature of test [3]: Primary fluorescence-based thiol-reactive (MSTI) qHTS assay for identification of artifact compounds. (AID 1845221).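 For activity change, negative = thiol reactive: series mostly up to about 54 µM; thiol-reactive compounds lower the probe fluorescence signal.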 Note: nearly all actives have a fitted effect of over 65% in size. Note: potency is the fitted concentration of half-maximal effect. In outline: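 In PBS pH 7.4 with 2% DMSO, each compound met 4 uM MSTI for one hour at ambient temperature, shielded from light, before fluorescence detection.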
Test [4] concerns Nanoluciferase (engineered Oplophorus gracilirostris luciferase). Briefly: Primary Nanoluciferase (NLuc) qHTS assay for identification of artifact compounds. (AID 1845222).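 Note: series mostly up to about 54 µM; 0% = DMSO and -100% = no enzyme.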 In outline: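 Compounds are pinned into diluted (1:55) conditioned medium of NLuc-expressing S16 cells and held 15 min at room temperature protected from light. Nano-Glo substrate follows, and luminescence is read 5 min later.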

The nature of test [5]: Primary redox qHTS assay for identification of artifact compounds. (AID 1845223). The method, boiled down:
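Amplex Red (25 uM) and HRP (250 mU/mL) in HBSS, with compounds for 15 min, then 250 uM DTT for 30 min, room temperature, dark. Fluorescence 525/598 nm read; normalized to DMSO and 10 uM DA3003; Hill fit.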

Test [6] in a line: Quantitative High-Throughput drug screen in 47 multiple myeloma cell lines against the NCATS MIPE library collection: FR4_PLB cell viability assay (AID 1918924; note: nearly all actives have a fitted effect of over 35% in size; note: potency is the fitted concentration of half-maximal effect). In outline: (§1)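 Primary qHTS used for cherry-picking: cells at 500/well, library compounds for 48 h (37C, 5% CO2), luminescent ATP assay.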
Test [7] can be described thus: Quantitative High-Throughput drug screen in 47 multiple myeloma cell lines against the NCATS MIPE library collection: Delta47_JCRB cell viability assay (AID 1918925; note: nearly all actives have a fitted effect of over 45% in size; note: potency is the fitted concentration of half-maximal effect). The method, boiled down: (§2)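 Myeloma cells (500 per well) were exposed to MIPE 4.0 compounds by pin transfer and incubated 48 hours at 37C, 5% CO2. Viability was read as ATP by CellTiter-Glo luminescence, normalised to DMSO (100%) and media-only (0%) wells.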

The nature of test [8]: Quantitative High-Throughput drug screen in 47 multiple myeloma cell lines against the NCATS MIPE library collection: EJM_DSMZ cell viability assay (AID 1918926; note: nearly all actives have a fitted effect of over 30% in size; note: potency is the fitted concentration of half-maximal effect). In outline: as §2
The nature of test [9]: Quantitative High-Throughput drug screen in 47 multiple myeloma cell lines against the NCATS MIPE library collection: ARP1_JJKsccF8 cell viability assay (AID 1918928; note: nearly all actives have a fitted effect of over 40% in size; note: potency is the fitted concentration of half-maximal effect). In outline:
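Myeloma cells at 500 per well in 1536-well format treated with MIPE 4.0 library by pin transfer for 48 h at 37C, 5% CO2. Viability from ATP luminescence (CellTiter-Glo), normalized to DMSO (100%) and media-only (0%) wells.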

Test [10] can be described thus: Quantitative High-Throughput drug screen in 47 multiple myeloma cell lines against the NCATS MIPE library collection: ARD_JJKsccE7 cell viability assay (AID 1918929; note: potency is the fitted concentration of half-maximal effect). The method, boiled down: as §2
The nature of test [11]: Quantitative High-Throughput drug screen in 47 multiple myeloma cell lines against the NCATS MIPE library collection: Karpas620_DSMZ cell viability assay (AID 1918959). Note: nearly all actives have a fitted effect of over 30% in size. Note: potency is the fitted concentration of half-maximal effect. In outline:
as §1

In test [12] the target is Metallo-beta-lactamase type 2 (Klebsiella pneumoniae) (UniProt C7C422). Briefly: qHTS to identify inhibitors of the New Delhi Metallo-beta-lactamase (NDM): assay validation screen against the NCATS LOPAC Collection (AID 1794843).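 Note: nitrocefin turnover by NDM-1 measured as 485 nm absorbance at plateau; series mostly up to about 38 µM; % is set by controls: 0 for no effect and ±100 for the full control effect.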 The method, boiled down:
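NDM-1 at 2 nM final in 50 mM HEPES pH 7.0, 1 uM ZnSO4, 0.01% Tween20, preincubated with LOPAC compounds pinned in DMSO; 50 uM nitrocefin (stock) added. Hydrolysis read as absorbance at 485 nm in the plateau phase.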

The nature of test [13]: Quantitative High-Throughput drug screen in 47 multiple myeloma cell lines against the NCATS MIPE library collection: AMO1_DSMZ cell viability assay (AID 1918927; note: nearly all actives have a fitted effect of over 30% in size; note: potency is the fitted concentration of half-maximal effect). The method, boiled down:
as §2

Test [14] addresses Luciferin 4-monooxygenase (Photinus pyralis) (UniProt P08659). Briefly: Primary firefly luciferase (FLuc) qHTS assay for identification of artifact compounds. (AID 1845220). Note: nearly all actives have a fitted effect of over 60% in size. In outline: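 Cell-free, 1536-well qHTS. Buffer pH 7.6 with 0.01% Tween-20 and 0.05% BSA; 10 uM D-luciferin, 10 uM ATP; 10 nM P. pyralis luciferase; luminescence after 5 min.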
In general terms: Quantitative high-throughput screening tests each substance at several concentrations.

This note sets out measurements from PubChem BioAssay (NCATS).

Unmarked numbers belong to inactive results. Records with an inconclusive call do not appear. The source made the active and inactive calls. Calls come from the whole dose curve; as a rule, active = well fitted curve in the direction sought with a large enough effect; inconclusive = small, poorly fitted or top-dose-only effect, or another doubt; inactive = no such curve, though single readings can be large; an effect the other way counts as inactive or inconclusive.

Metallo-beta-lactamase type 2 (Klebsiella pneumoniae), sequence (C7C422 whole entry, looked up): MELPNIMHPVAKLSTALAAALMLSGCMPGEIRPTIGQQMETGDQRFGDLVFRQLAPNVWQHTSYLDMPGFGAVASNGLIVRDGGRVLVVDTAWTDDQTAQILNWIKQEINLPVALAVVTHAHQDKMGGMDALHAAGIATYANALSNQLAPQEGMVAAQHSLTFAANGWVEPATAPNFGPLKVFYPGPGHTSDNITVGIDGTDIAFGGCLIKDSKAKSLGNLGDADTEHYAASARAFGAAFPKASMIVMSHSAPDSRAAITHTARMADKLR
Phospholipid hydroperoxide glutathione peroxidase GPX4 (Homo sapiens), sequence (P36969 whole entry, looked up): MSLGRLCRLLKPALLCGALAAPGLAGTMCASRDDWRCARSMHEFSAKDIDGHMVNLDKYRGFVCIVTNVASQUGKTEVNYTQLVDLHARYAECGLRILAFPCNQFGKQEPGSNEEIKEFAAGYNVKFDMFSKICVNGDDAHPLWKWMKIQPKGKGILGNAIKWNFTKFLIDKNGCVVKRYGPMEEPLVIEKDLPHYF
Glutathione peroxidase 1 (Homo sapiens), sequence (P07203 whole entry, looked up): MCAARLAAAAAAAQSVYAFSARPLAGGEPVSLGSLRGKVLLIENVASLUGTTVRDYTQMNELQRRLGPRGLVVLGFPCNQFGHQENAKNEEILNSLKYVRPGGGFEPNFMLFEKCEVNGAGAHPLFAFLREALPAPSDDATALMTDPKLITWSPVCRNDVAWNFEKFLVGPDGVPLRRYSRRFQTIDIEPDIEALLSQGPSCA

`Cc1n[nH]c(C)c1Cc1sc2c(c1C(=O)N1C[C@H](O)CO1)c(=O)n(C)c(=O)n2CC(C)C`: the Potency result in [1], in [2], in test [3], in [6], in test [7] and in [8] was “inactive” in each case. Further, the Potency entry in test [9], in [10] and in [11] was “inactive” in each case. For the same compound, the compound was classed as inactive in test [4] and in test [5].

`Cc1cccc(-c2[nH]c(C(C)(C)C)nc2-c2ccc3nccnc3c2)n1`: in [12], the call was inactive. Also, the Potency entry in test [1] and in [2] was “inactive” in each case. For the same compound, the results for the Potency in test [7], in [13] and in test [11] were 3.32 µM (active), 5.26 µM (active) and 6.62 µM (active), respectively.

With `CC[C@@H](C)[C@H](NC(=O)[C@H](CC1CCCCC1)NC(=O)c1ccno1)C(=O)N1CCC2(CCc3ccccc32)CC1`, the Potency result in test [1], in [2], in test [14], in test [3], in test [13] and in test [10] was “inactive” each time. For the same compound, the Potency entry in [11] is “inactive”. Moreover, the compound was called inactive in test [4] and in [5]. In addition, in test [6], the Potency was 13.2 µM (active).

With `O=NN(CCCl)C(=O)NCCCl`, the compound was classed as inactive in test [12]. Also, the Potency result in test [1], in test [2], in [7], in test [8], in test [13] and in [11] was “inactive” each time.

In the case of `COc1cccc2cc(-c3nc(C4CCC(C(=O)O)CC4)n4ncnc(N)c34)[nH]c12` (stereo not given), the Potency entry in [1], in [2] and in [14] was “inactive” throughout. Further, the Potency in [3] was 26.7 µM (active); in [6], 0.187 µM (active); in [7], 0.469 µM (active); in test [8] it was 0.187 µM (active); in test [13] it was 0.372 µM (active); in [9], 0.662 µM (active). In addition, the Potency in test [11] is 0.59 µM (active). Also, the compound was called inactive in test [4].

Turning to `Cc1cnc(NC(=O)C2=C(O)c3ccccc3S(=O)(=O)N2C)s1`, the outcome in test [12] was inactive. For the same compound, the Potency result in test [2], in test [7], in test [8], in test [13], in test [9] and in test [11] was “inactive” in each case.

As to `N[C@@H]1CONC1=O`, the result in test [12] was inactive. Further, the Potency entry in test [2], in test [6], in test [7], in test [8], in test [13] and in test [10] was “inactive” in each case. Moreover, in test [11], the Potency result is “inactive”.

Regarding `CC(C)C[C@H](NC(=O)[C@@H](O)[C@H](N)Cc1ccccc1)C(=O)O`, the compound was called inactive in test [12]. Further, the Potency entry in test [1], in test [2], in [13], in test [10] and in test [11] was “inactive” throughout. Further, the Potency in test [7] is 20.9 µM (active); in test [9], 16.6 µM (active).

Take `COc1cc2nccc(Oc3ccc(NC(=O)NC4CC4)c(Cl)c3)c2cc1C(N)=O`: the Potency result in test [1], in [2], in test [3] and in test [11] was “inactive” throughout. Also, the compound was classed as inactive in test [4] and in test [5]. The Potency in test [6] is 23.5 µM (active); in test [7] it was 13.2 µM (active); in [8], 2.09 µM (active); in [13], 2.09 µM (active); in test [9] it was 14.8 µM (active).

Turning to `CNC(=O)c1ccccc1Sc1ccc2c(/C=C/c3ccccn3)n[nH]c2c1`, the Potency result in test [1], in [2] and in test [3] was “inactive” in each case. Further, the call in test [4] and in test [5] was inactive.

Consider `Cc1ccccc1C(OCCN(C)C)c1ccccc1` (stereo not given), for which the call in [12] was inactive. The Potency result in [2], in test [6], in [8], in test [13], in [9] and in [10] was “inactive” throughout. Also, the Potency entry in test [11] is “inactive”.

Consider `CN1CCN(CCCN2c3ccccc3Sc3ccc(C(F)(F)F)cc32)CC1`, for which the result in test [12] was inactive. Besides, the Potency result in [2], in [6], in [8], in test [13] and in [10] was “inactive” in each case. The Potency in [7] was 4.69 µM (active).

Regarding `CC(C)c1onc(-c2c(Cl)cccc2Cl)c1COc1ccc(/C=C/c2cccc(C(=O)O)c2)c(Cl)c1`, the Potency result in [1] is “inactive”.

Regarding `O=C(O)CCc1ccc(NCc2cccc(Oc3ccccc3)c2)cc1`, the result in [12] and in test [4] was inactive. Besides, the Potency entry in test [2], in [6], in [7], in test [8], in test [13] and in [9] was “inactive” throughout. In addition, the Potency entry in test [10] and in test [11] was “inactive” in each case. Besides, the Potency in [3] is 1.68 µM (active).

Consider `O=C(NOC[C@H](O)CO)c1ccc(F)c(F)c1Nc1ccc(I)cc1F`, for which the Potency entry in [1], in test [2], in test [14], in [3], in test [6] and in test [8] was “inactive” throughout. The outcome in [4] and in test [5] was inactive. Besides, the Potency in test [7] was 0.0118 µM (active); in [13] it was 3.72 µM (active); in test [11], 0.0469 µM (active).

Take `Cc1[nH]c(=O)c(C#N)cc1-c1ccncc1`: in test [12], the outcome was inactive. Also, the Potency result in [2], in test [8] and in test [11] was “inactive” throughout. Further, the Potency was 7.43 µM (active) in test [7] and 23.5 µM (active) in [13].

For `NCCc1ccc(O)c(O)c1`, the compound was classed as inactive in [12]. The Potency entry in [1] and in test [2] was “inactive” in each case. For the same compound, the Potency in test [11] was 20.9 µM (active).

Consider `CN([C@@H](Cc1ccc(OS(=O)(=O)c2cccc3cnccc23)cc1)C(=O)N1CCN(c2ccccc2)CC1)S(=O)(=O)c1cccc2cnccc12`, for which the Potency result in test [1] and in test [2] was “inactive” in each case.

As to `CC[C@H](Nc1ncnc2nc[nH]c12)c1nc2cccc(F)c2c(=O)n1-c1ccccc1`, the Potency entry in test [1], in test [2], in test [13] and in test [11] was “inactive” throughout. For the same compound, the outcome in [14] was “inactive [at 11.6 µM]”. For the same compound, the activity change, negative = thiol reactive in [3] is 52.7% [at 11.5 µM]. The activity, negative = inhibition in test [4] was -6.53% [at 11.6 µM]. The redox activity (% of DA3003) in test [5] was 6.84% [at 11.5 µM]. The Potency is 20.9 µM (active) in test [6], 5.26 µM (active) in test [7], 14.8 µM (active) in test [8] and 20.9 µM (active) in [9].

Take `COc1ccc(CCN2CCN(CCCc3ccccc3)CC2)cc1OC`: the Potency result in [1], in test [2], in [14], in test [3], in test [6] and in [8] was “inactive” each time. Moreover, the Potency result in [9] was “inactive”. Moreover, the result in [4] and in [5] was inactive. Also, the Potency in [10] was 13.2 µM (active).

Consider `CCc1cncnc1N1CCN(Cc2nc3ccc(C(F)(F)F)cc3[nH]2)CC1`, for which the compound was classed as inactive in test [12], in [4] and in [5]. Also, the Potency entry in test [2] and in test [3] was “inactive” throughout. Also, the Potency in [7] was 13.2 µM (active); in test [13], 6.62 µM (active); in [11] it was 7.43 µM (active).

Regarding `O=C(Nc1nc2ccccc2n1CCN1CCOCC1)c1cccc([N+](=O)[O-])c1`, the compound was classed as inactive in test [12]. Moreover, the Potency result in test [1] and in test [2] was “inactive” throughout. For the same compound, the Potency in test [8] was 4.18 µM (active); in test [13] it was 4.18 µM (active); in test [10] it was 4.18 µM (active); in test [11], 7.43 µM (active).

For `CN(C)C(=O)c1ccc(S(=O)(=O)c2ccc(NC(=O)[C@@](C)(O)C(F)(F)F)c(Cl)c2)cc1`, the Potency entry in test [1], in [2], in test [14] and in [3] was “inactive” throughout. The compound was called inactive in [4] and in [5]. The Potency in [7] was 10.5 µM (active); in test [8] it was 23.5 µM (active); in test [13], 14.8 µM (active).
